According to PubChem BioAssay AID1159580 (chemical genetic matrix, 2015):
The campaign covered roughly 5,500 compounds. About 2,000 (36%) were called active. About 18% were inconclusive and are not listed. Cut-off read from the data, not from the text of the source: active = normalized growth mostly below about 0.91 (no sharp cut-off); inconclusive = no clear call, values can overlap the other calls; inactive = mostly above about 0.92. Some of the results follow.

Assay: chemical genetic growth profiling, strain panel (AID 1159580);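 note: tested at 20 µM; growth read once vehicle control cultures reached saturation at 30 °C; 1 = growth at the plate median or of vehicle wells; lower values mean less growth of the strain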
Conditions: S. cerevisiae deletion strains, growth OD

Measured: normalized growth

C=C1CCC2[C@](C)(CO)[C@H](O)CC[C@@]2(C)[C@@H]1C/C=C1/C(=O)OC[C@H]1O (some centres undefined)
inactive: locus YAL013W, strain DEP1, active compounds read low 1.01 | locus YAL021C, strain ccr4, active compounds read low 0.993 | locus YAL026C, strain drs2, active compounds read low 0.992 | locus YAL030W, strain snc1, active compounds read low 0.996 | locus YBL061C, strain skt5, active compounds read low 1 | locus YBR009C, strain hhf1, active compounds read low 1.02 | locus YBR021W, strain FUR4, active compounds read low 1 | locus YBR023C, strain chs3, active compounds read low 0.999 | locus YBR171W, strain sec66, active compounds read low 0.978 | locus YBR229C, strain ROT2, active compounds read low 1.01 | locus YBR231C, strain swc5, active compounds read low 0.996 | locus YBR279W, strain paf1, active compounds read low 1 | locus YCL011C, strain gbp2, active compounds read low 0.985 | locus YCL016C, strain dcc1, active compounds read low 0.998 | locus YCL029C, strain bik1, active compounds read low 1.03 | locus YCL069W, strain vba3, active compounds read low 1.01 | locus YCR088W, strain abp1, active compounds read low 1 | locus YDL005C, strain med2, active compounds read low 0.961 | locus YDL035C, strain GPR1, active compounds read low 1.02 | locus YDL040C, strain nat1, active compounds read low 0.995 | locus YDL074C, strain BRE1, active compounds read low 1.06 | locus YDL101C, strain DUN1, active compounds read low 1.02 | locus YDL185W, strain tfp1, active compounds read low 1.03 | locus YDL192W, strain arf1, active compounds read low 1.02 | locus YDR001C, strain nth1, active compounds read low 0.988 | locus YDR069C, strain doa4, active compounds read low 0.992 | locus YDR101C, strain arx1, active compounds read low 1.01 | locus YDR137W, strain rgp1, active compounds read low 0.995 | locus YDR159W, strain sac3, active compounds read low 1.04 | locus YDR162C, strain NBP2, active compounds read low 1.04 | locus YDR195W, strain ref2 0.949 | locus YDR297W, strain sur2, active compounds read low 1 | locus YDR318W, strain mcm21, active compounds read low 1.05 | locus YDR334W, strain swr1, active compounds read low 0.987 | locus YDR335W, strain msn5, active compounds read low 0.986 | locus YDR388W, active compounds read low 1.01 | locus YDR392W, strain spt3, active compounds read low 0.998 | locus YDR502C, strain sam2, active compounds read low 1.05 | locus YEL003W, strain gim4, active compounds read low 0.995 | locus YEL037C, strain rad23, active compounds read low 0.999 | locus YEL061C, strain CIN8 (second series), active compounds read low 0.99 | locus YEL061C, strain CIN8, active compounds read low 1.01 | locus YER015W, strain faa2, active compounds read low 0.994 | locus YER016W, strain bim1, active compounds read low 0.978 | locus YER110C, active compounds read low 1.02 | locus YER111C, strain swi4, active compounds read low 0.988 | locus YER155C, strain BEM2 (second series), active compounds read low 0.995 | locus YER155C, strain BEM2, active compounds read low 1.02 | locus YER167W, strain BCK2, active compounds read low 1.01 | locus YFR010W, strain ubp6, active compounds read low 1.02 | locus YGL078C, strain dbp3, active compounds read low 1.03 | locus YGL086W, strain mad1, active compounds read low 1.01 | locus YGL167C, strain pmr1, active compounds read low 0.992 | locus YGL173C, strain kem1, active compounds read low 1.01 | locus YGL227W, strain vid30, active compounds read low 0.991 | locus YGL240W, strain doc1, active compounds read low 0.999 | locus YGL248W, strain PDE1, active compounds read low 1.03 | locus YGL253W, strain hxk2, active compounds read low 0.971 | locus YGR078C, strain PAC10, active compounds read low 1.03 | locus YGR135W, strain pre9, active compounds read low 1.05 | locus YGR252W, strain gcn5, active compounds read low 1.01 | locus YHR013C, strain ard1, active compounds read low 0.983 | locus YHR027C, strain rpn1, active compounds read low 0.976 | locus YHR079C, strain IRE1 (second series), active compounds read low 1.03 | locus YHR094C, strain hxt1, active compounds read low 1.02 | locus YHR129C, strain ARP1, active compounds read low 1.01 | locus YHR142W, strain chs7, active compounds read low 0.976 | locus YHR200W, strain rpn10, active compounds read low 1.03 | locus YIL066C, strain RNR3, active compounds read low 1.02 | locus YIL073C, strain SPO22, active compounds read low 1.11 | locus YIL125W, strain kgd1, active compounds read low 1.03 | locus YIR030C, strain dcg1, active compounds read low 1.03 | locus YJL092W, strain hpr5, active compounds read low 0.985 | locus YJL095W, strain BCK1 (second series), active compounds read low 0.982 | locus YJL095W, strain BCK1, active compounds read low 1.05 | locus YJL115W, strain asf1, active compounds read low 0.955 | locus YJL129C, strain trk1, active compounds read low 0.982 | locus YJL134W, strain LCB3, active compounds read low 1.01 | locus YJL154C, strain vps35, active compounds read low 0.984 | locus YJL164C, strain tpk1, active compounds read low 1.01 | locus YJL166W, strain qcr8, active compounds read low 0.987 | locus YJL168C, strain set2, active compounds read low 1.02 | locus YJL187C, strain SWE1 (second series), active compounds read low 1.02 | locus YJL187C, strain SWE1, active compounds read low 0.996 | locus YJR043C, strain POL32, active compounds read low 1.02 | locus YKL009W, strain mrt4, active compounds read low 1.02 | locus YKL068W, active compounds read low 1.02 | locus YKL085W, strain MDH1 (second series), active compounds read low 1.03 | locus YKL085W, strain MDH1, active compounds read low 1.03 | locus YKL160W, strain elf1, active compounds read low 0.995 | locus YKL190W, strain CNB1, active compounds read low 1.01 | locus YKR001C, strain vps1, active compounds read low 1.07 | locus YKR026C, strain gcn3, active compounds read low 0.999 | locus YKR091W, strain srl3, active compounds read low 0.979 | locus YLL001W, strain dnm1, active compounds read low 1.01 | locus YLL026W, active compounds read low 0.993 | locus YLL041C, strain sdh2, active compounds read low 1.02 | locus YLR027C, strain aat2, active compounds read low 1 | locus YLR039C, strain RIC1, active compounds read low 1.09 | locus YLR058C, strain SHM2, active compounds read low 1.04 | locus YLR102C, strain apc9, active compounds read low 1.02 | locus YLR221C, strain rsa3, active compounds read low 1.04 | locus YLR258W, strain gsy2, active compounds read low 1.01 | locus YLR262C, strain YPT6 (second series), active compounds read low 0.975 | locus YLR268W, strain sec22, active compounds read low 1.04 | locus YLR320W, strain mms22, active compounds read low 1.04 | locus YLR330W, strain CHS5, active compounds read low 1.02 | locus YLR342W, strain FKS1, active compounds read low 1.02 | locus YLR357W, strain rsc2, active compounds read low 0.979 | locus YLR370C, strain arc18, active compounds read low 0.972 | locus YLR371W, strain rom2, active compounds read low 1.02 | locus YLR384C, strain iki3, active compounds read low 0.993 | locus YLR418C, strain cdc73, active compounds read low 1.07 | locus YML016C, strain PPZ1, active compounds read low 1.01 | locus YML032C, strain rad52, active compounds read low 1.03 | locus YML120C, strain ndi1, active compounds read low 1 | locus YML124C, strain tub3, active compounds read low 1.03 | locus YMR058W, strain fet3, active compounds read low 0.977 | locus YMR078C, strain ctf18, active compounds read low 1.03 | locus YMR125W, strain sto1, active compounds read low 0.98 | locus YMR129W, active compounds read low 0.98 | locus YMR205C, strain PFK2, active compounds read low 0.995 | locus YMR223W, strain ubp8, active compounds read low 1.03 | locus YMR231W, strain pep5, active compounds read low 0.997 | locus YMR307W, strain GAS1, active compounds read low 0.967 | locus YNL067W, strain RPL9B, active compounds read low 1.02 | locus YNL071W, strain lat1, active compounds read low 1 | locus YNL209W, strain ssb2, active compounds read low 0.987 | locus YNL233W, strain BNI4, active compounds read low 1.02 | locus YNL248C, strain rpa49, active compounds read low 0.979 | locus YNL250W, strain rad50, active compounds read low 1.04 | locus YNL271C, strain bni1, active compounds read low 1.03 | locus YNL298W, strain CLA4, active compounds read low 1.03 | locus YNL307C, strain MCK1, active compounds read low 1.04 | locus YNL322C, strain KRE1 (second series), active compounds read low 0.977 | locus YNR049C, strain mso1, active compounds read low 0.974 | locus YNR052C, strain pop2, active compounds read low 1.03 | locus YOL006C, strain TOP1, active compounds read low 1.07 | locus YOL012C, strain htz1 1.13 | locus YOL147C, strain pex11, active compounds read low 1.04 | locus YOR001W, strain rrp6, active compounds read low 1.01 | locus YOR061W, strain CKA2, active compounds read low 1.02 | locus YOR069W, strain VPS5, active compounds read low 1.01 | locus YOR070C, strain gyp1, active compounds read low 1.01 | locus YOR080W, strain dia2, active compounds read low 0.966 | locus YOR083W, strain WHI5, active compounds read low 1 | locus YOR106W, strain vam3, active compounds read low 0.986 | locus YOR136W, strain idh2, active compounds read low 1.04 | locus YOR144C, strain elg1, active compounds read low 1.03 | locus YOR184W, strain ser1, active compounds read low 1.05 | locus YOR265W, strain rbl2, active compounds read low 0.993 | locus YOR270C, strain vph1, active compounds read low 1.02 | locus YOR290C, strain snf2, active compounds read low 0.966 | locus YOR316C, strain cot1, active compounds read low 1.03 | locus YPL051W, strain arl3, active compounds read low 0.986 | locus YPL078C, strain atp4, active compounds read low 0.982 | locus YPL106C, strain sse1, active compounds read low 1 | locus YPL240C, strain hsp82, active compounds read low 0.998 | locus YPL241C, strain CIN2, active compounds read low 1.01 | locus YPR119W, strain clb2, active compounds read low 1.02 | locus YPR141C, strain kar3, active compounds read low 1.01 | locus YPR163C, strain tif3, active compounds read low 1.04 | locus YPR167C, strain met16, active compounds read low 1.03 | strain wtn01, active compounds read low 1.02
